About 83,000 compounds went through this panel and 20% of them were active in at least one assay; those are over-represented in the sample as a whole.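 Growth was measured after 48 h exposure to one concentration of compound in 96-well plates. Values under 10 count as active.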 Unmarked numbers belong to inactive results. The source made the active and inactive calls.
Experiments:
Assay in all cases: NCI-60 one-dose screen, 48 h (100 = growth as untreated, 0 = no growth, -100 = all killed)
Conditions in all cases: 10 µM unless noted
[1] = system: SR leukemia
[2] = system: RPMI-8226 leukemia
[3] = system: OVCAR-8 ovarian
[4] = system: OVCAR-5 ovarian
[5] = system: OVCAR-4 ovarian
[6] = system: SK-OV-3 ovarian
[7] = system: IGROV1 ovarian
[8] = system: OVCAR-3 ovarian
[9] = system: HS 578T breast
[10] = system: NCI/ADR-RES ovarian

CCCCCN1C(=O)/C(=c2\sc3n(c2=O)C2C(NN=3)N(CC)C(=O)N2CC)c2ccccc21 (stereo not given)
growth [1]: 1.69% (active) | growth [2]: 8.52% (active) | growth [3]: -53.2% (active) | growth [4]: -4.09% (active) | growth [5]: -56.7% (active) | growth [6]: 13.3% | growth [7]: 2.27% (active) | growth [8]: -74.5% (active) | growth [9]: -17.6% (active) | growth [10]: -11.1% (active)

CCCCCCCCCc1ccc(OCCOCCOCCOCCOCCOCCOCCOCCOCCO)cc1
growth [1]: -2.84% (active) | growth [2]: -12.1% (active) | growth [3]: 9.01% (active) | growth [4]: 48.3% | growth [5]: 22.4% | growth [6]: 110% | growth [7]: 24.4% | growth [8]: 2.54% (active) | growth [9]: 8.85% (active) | growth [10]: 1.74% (active)

O=C(/C=C/c1ccccc1)Nc1ncc(Cc2ccccc2Cl)s1
growth [1]: 17.9% | growth [2]: 25.4% | growth [3]: 39.5% | growth [4]: 44% | growth [5]: 70.2% | growth [6]: 44.4% | growth [7]: 31.5% | growth [8]: -24.2% (active) | growth [9]: 28.2% | growth [10]: 9.49% (active)

CCCCCCC12CCC(=O)N1CCc1cncn12 (stereo not given)
growth [1]: 116% | growth [2]: 94.6% | growth [3]: 101% | growth [4]: 98.7% | growth [5]: 119% | growth [6]: 99.2% | growth [7]: 105% | growth [8]: 118% | growth [9]: 112% | growth [10]: 104%

CC(C)=CC(=O)OCC(=O)O[C@@H]1C[C@]2(C(C)C)O[C@@]1(C)[C@@H]1CC[C@@H](C)[C@H]1[C@@H]2OC(=O)/C=C/c1ccccc1
growth [1]: 69.2% | growth [2]: 56% | growth [3]: 35.9% | growth [4]: 103% | growth [5]: 96.5% | growth [6]: 91.7% | growth [7]: 108% | growth [8]: 96.5% | growth [9]: -0.351% (active) | growth [10]: 30.6%

CSc1nc(N)c(NS(=O)(=O)c2ccc(C(C)=O)cc2)c(=O)[nH]1
growth [1]: 119% | growth [2]: 110% | growth [3]: 107% | growth [4]: 104% | growth [5]: 117% | growth [6]: 117% | growth [7]: 106% | growth [8]: 105% | growth [9]: 105% | growth [10]: 96.8%

N#Cc1c(-c2ccccc2)[nH]c2ncc(-c3ccccc3)n2c1=O
growth [1]: 89.8% | growth [2]: 106% | growth [3]: 95.6% | growth [4]: 109% | growth [5]: 96.2% | growth [6]: 76.6% | growth [7]: 50.7% | growth [8]: 86% | growth [9]: 88.6% | growth [10]: 91.2%

Cn1cc(-c2csc(-c3c[nH]c4ccccc34)n2)c2cnccc21
growth [1]: -7.21% (active) | growth [2]: -28% (active) | growth [3]: 18.2% | growth [4]: 75.4% | growth [5]: 14.3% | growth [6]: 85.3% | growth [7]: 47.3% | growth [8]: -59.8% (active) | growth [9]: 88.3% | growth [10]: 35.9%

CNC(=O)c1ccccc1Oc1nc(Nc2cc(OC)c(OC)c(OC)c2)ncc1Br
growth [1]: 42.9% | growth [2]: 73.1% | growth [3]: 72.2% | growth [4]: 71.2% | growth [5]: 49.5% | growth [6]: 70.1% | growth [7]: 46.8% | growth [8]: 66% | growth [9]: 69.2% | growth [10]: 66.8%

Cc1[nH]c(C(=O)Nc2ccc(C(=O)N3CCN(c4cc5c(cc4F)c(=O)c(C(=O)O)cn5C4CC4)CC3)cc2OC(C)C)c(Cl)c1Cl
growth [1]: 45.9% | growth [2]: 34.2% | growth [3]: 78.2% | growth [4]: 95.1% | growth [5]: 94.5% | growth [6]: 110% | growth [7]: 49.5% | growth [8]: 85.8% | growth [9]: 87.2% | growth [10]: 78.4%

O=C(NNC(=O)c1ccc(NC(=O)c2ccccn2)cc1)Nc1ccc([N+](=O)[O-])cc1
growth [1]: 109% | growth [2]: 106% | growth [3]: 104% | growth [4]: 92.4% | growth [5]: 108% | growth [6]: 106% | growth [7]: 88.5% | growth [8]: 109% | growth [9]: 75.6% | growth [10]: 106%

O=C(N/N=C/c1ccc(Cl)cc1)c1[nH]c2ccc(Cl)cc2c1-c1ccccc1
growth [1]: 52.2% | growth [2]: -3.56% (active) | growth [3]: 28.8% | growth [4]: 51.5% | growth [5]: 41.4% | growth [6]: -1.75% (active) | growth [7]: 17.3% | growth [8]: -13.4% (active) | growth [9]: 82% | growth [10]: 1.79% (active)

COc1ccc(Nc2nnc(-c3ccc(OC)c(OC)c3)o2)cc1
growth [1]: 86.6% | growth [2]: 92.1% | growth [3]: 90.9% | growth [4]: 100% | growth [5]: 89.2% | growth [6]: 98% | growth [7]: 78.7% | growth [8]: 91.4% | growth [9]: 94.2% | growth [10]: 89.2%

CC(C)(Sc1cc(C(C)(C)C)c(OC(=O)CCCC(=O)O)c(C(C)(C)C)c1)Sc1cc(C(C)(C)C)c(OC(=O)CCCC(=O)O)c(C(C)(C)C)c1
growth [1]: 61.6% | growth [2]: 21.9% | growth [3]: 36% | growth [4]: 76.2% | growth [5]: 79.6% | growth [6]: 91.5% | growth [7]: 36.6% | growth [8]: 21.1% | growth [9]: 57% | growth [10]: 70%

NC(=O)c1ccc(-c2c3ccccc3cc3c2ccc2ccccc23)cc1
growth [1]: 15.9% | growth [2]: 49.7% | growth [3]: 77.4% | growth [4]: 74.7% | growth [5]: 80% | growth [6]: 69.5% | growth [7]: 42.6% | growth [8]: 3.85% (active) | growth [9]: -12.4% (active) | growth [10]: 16.6%

Cc1cc(C(=O)Nc2ncc(Cc3cccc(C(F)(F)F)c3)s2)c2ccccc2n1
growth [1]: 9.35% (active) | growth [2]: 33.9% | growth [3]: 43.4% | growth [4]: 47.7% | growth [5]: 42.4% | growth [6]: 36% | growth [7]: 31.5% | growth [8]: 13.3% | growth [9]: -0.594% (active) | growth [10]: 16.4%

NC(=O)C(=O)c1ccccc1NC=O
growth [1]: 113% | growth [2]: 105% | growth [3]: 95.4% | growth [4]: 102% | growth [5]: 98.4% | growth [6]: 97.4% | growth [7]: 94.8% | growth [8]: 110% | growth [9]: 109% | growth [10]: 89.6%

CCOC(=O)c1cc2c(n1C)-c1nc(NC(C)=O)sc1CCC2
growth [1]: 72.6% | growth [2]: 79% | growth [3]: 71.2% | growth [4]: 117% | growth [5]: 80.4% | growth [6]: 76.1% | growth [7]: 69.2% | growth [8]: 85.7% | growth [9]: 60.5% | growth [10]: 85.1%

Ic1ccc(OCCCCn2ccnc2)cc1
growth [1]: 45.1% | growth [2]: 73.5% | growth [3]: 95.5% | growth [4]: 64.4% | growth [5]: 44.7% | growth [6]: 80.9% | growth [7]: 71.9% | growth [8]: 39.2% | growth [9]: 90.2% | growth [10]: 90.7%

Cc1csc(Nc2nc(-c3ccccn3)nc(C(Cl)(Cl)Cl)n2)n1
growth [1]: 53.2% | growth [2]: 91.5% | growth [3]: 77.7% | growth [4]: 108% | growth [5]: 83.6% | growth [6]: 97.8% | growth [7]: 82.1% | growth [8]: 97.4% | growth [9]: 115% | growth [10]: 66.8%

CC(=O)Oc1ccc(N2C(=O)C(Cl)=C(Nc3cccc(C(F)(F)F)c3)C2=O)cc1
growth [1]: 80.4% | growth [2]: 77.6% | growth [3]: 97.9% | growth [4]: 91.5% | growth [5]: 110% | growth [6]: 87.9% | growth [7]: 97.1% | growth [8]: 91.9% | growth [9]: 107% | growth [10]: 97.5%
